Source: PubChem BioAssay
Only some compounds are listed: those with a hit (about 0.54% of all), similar ones and a draw of the others.
Chronic BCR inh – inhibitors of chronic active B-cell receptor signaling. hit rate 0.05% among 340,000. Potency, µM (series often up to 46.1 µM), hits mostly inhibitors. ABC-DLBCL IkBa-CBG/CBR reporter, luminescence ratio, 4 h; active = well fitted inhibition curve with a large enough effect in the signal ratio, with a control signal flat, not every such curve was filed as active; inconclusive = small, poorly fitted or top-dose-only effect, or effect the other way, or a change in a side signal; the % refers to the signal ratio
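TMD8 human ABC-DLBCL cells with doxycycline-inducible IκBα–green luciferase fusion and unfused red luciferase, in 0.5% FBS medium; compounds up to 46 uM, 4 h at 37C. Green/red luminescence ratio, filter-overlap corrected, fitted to concentration-response curves.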
Vif-APOBEC3G blk – inhibitors of Vif-APOBEC3G interaction; HeLa A3G-eYFP + Vif (tagged APOBEC3G with the HIV-1 protein that degrades it), YFP fluorescence, overnight; hit rate 0.076% among 410,000; Potency, µM (series often up to 46.1 µM), most hits filed as inhibitors; AID 602310; also: nearly all actives have a fitted effect of over 60% in size
Target sequence (Q9HC16 whole entry, looked up): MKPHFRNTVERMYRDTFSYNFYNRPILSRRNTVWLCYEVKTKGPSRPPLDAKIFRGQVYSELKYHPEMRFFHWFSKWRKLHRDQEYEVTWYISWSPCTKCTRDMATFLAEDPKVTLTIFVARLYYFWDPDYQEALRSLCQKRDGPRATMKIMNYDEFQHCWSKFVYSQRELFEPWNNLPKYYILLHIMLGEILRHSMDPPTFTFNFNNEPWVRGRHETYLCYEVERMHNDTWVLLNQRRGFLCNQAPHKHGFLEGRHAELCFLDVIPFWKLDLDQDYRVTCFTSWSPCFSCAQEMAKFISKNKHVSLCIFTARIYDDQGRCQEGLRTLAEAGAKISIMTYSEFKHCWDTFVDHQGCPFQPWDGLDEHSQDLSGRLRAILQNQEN
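Read-out is eYFP fluorescence (Ex 488/Em 500-530) from Vif-expressing HeLa A3G-eYFP cells; more signal means A3G escaped Vif-mediated degradation. Cells plated overnight, compound pinned in, incubated overnight at 37 deg C.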
Vif-A3F inh – Vif-A3F binding inhibition; HeLa A3F-eYFP + Vif (tagged APOBEC3F with the HIV-1 protein that degrades it), YFP fluorescence increase; Potency, µM (doses to about 46.1 µM); hit rate 0.2% among 390,000; AID 602313; also: nearly all actives have a fitted effect of over 65% in size
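HeLa cells stably expressing Vif plus C-terminally eYFP-tagged A3F were seeded, incubated overnight at 37 deg C, dosed with compound, incubated overnight again at 37 deg C. Yellow fluorescence (Ex 488/Em 500-530) reported blocked Vif-mediated A3F-eYFP degradation.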
TCR act – T cell receptor activation. Potency, µM (doses to about 9.22 µM), hits mostly activators. primary human leukocytes, anti-CD3, IL-2 HTRF, 48 h. 330,000 tested, under 10 active
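Using a-CD3 beads without co-stimulation, primary human leukocytes were exposed to compounds for 48 hr. An HTRF IL-2 kit measured the cytokine, with europium-to-d2 energy transfer producing emission at 665nm upon 320nm excitation.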
uPA generation – cell surface uPA generation inhibition; AID 540303; cell surface uPA generation assay, qHTS; Potency, µM (top dose mostly 38.3 µM), most hits filed as inhibitors; hit rate 0.31% among 330,000; active = well fitted inhibition curve with a large enough effect; inconclusive = small, poorly fitted or top-dose-only effect; inactive = no such curve, though single readings can be large or run the other way; tested in mouse RAW 264.7 cells; also: nearly all actives have a fitted effect of over 55% in size
MBNL1 CUG block – inhibitors of human MBNL1 binding to CUG repeat RNA; Q9NR56; TR-FRET MBNL1-His/biotin-(CUG)12 binding, 665/545 ratio; Potency, µM (doses to about 57.5 µM), actives largely listed as inhibitors; hit rate 0.036% among 280,000; AID 2675; active = well fitted inhibition curve with a large enough effect in the signal ratio, with a control signal flat, not every such curve was filed as active; inconclusive = small, poorly fitted or top-dose-only effect, or effect the other way, or a change in a side signal; inactive = no such curve, though single readings can be large or run the other way; the % refers to the signal ratio
Target sequence (Q9NR56 whole entry, looked up): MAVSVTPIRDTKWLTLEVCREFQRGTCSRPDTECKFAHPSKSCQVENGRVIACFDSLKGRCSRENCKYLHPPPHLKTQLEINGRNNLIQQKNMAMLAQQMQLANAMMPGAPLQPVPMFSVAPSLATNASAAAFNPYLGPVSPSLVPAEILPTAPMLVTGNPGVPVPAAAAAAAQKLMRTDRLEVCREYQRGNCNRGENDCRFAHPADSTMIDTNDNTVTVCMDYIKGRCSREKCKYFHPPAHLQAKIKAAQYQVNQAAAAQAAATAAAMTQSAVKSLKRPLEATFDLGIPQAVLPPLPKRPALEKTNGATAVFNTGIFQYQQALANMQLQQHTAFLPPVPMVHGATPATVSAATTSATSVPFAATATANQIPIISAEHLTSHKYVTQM
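Compound titration spanned 92 nM–58 uM against the MBNL1-His/biotin-(CUG)12 complex. After 60 min at room temperature with 5 nM streptavidin-XL665 and 0.055 ng/ul terbium anti-His, ratiometric 665/545 nm emission (Ex 340 nm) normalized to controls.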
A number is an active result; – = inactive; ? = inconclusive; · = not tested or not shown. Unless noted, calls follow the shape of the dose curve; as a rule, active = well fitted curve in the direction sought with a large enough effect; inconclusive = small, poorly fitted or top-dose-only effect, or another doubt; inactive = no such curve, though single readings can be large; an effect the other way counts as inactive or inconclusive.

SMILES	Chronic BCR inh	Vif-APOBEC3G blk	Vif-A3F inh	TCR act	uPA generation	MBNL1 CUG block
O=C(NCCc1ccc(Cl)cc1)c1ccc2nc[nH]c2c1	–	–	–	–	?	–
Clc1ccc(/C=C/c2ccc3ccccc3n2)cc1Cl	·	–	·	·	·	·
O=C(C[n+]1ccccc1)c1ccc(O)c(O)c1	·	–	·	·	·	·
O=c1[nH]c2ccccc2n2c(C(F)(F)F)nnc12	–	–	10µM	–	–	–
C=CCSc1nnc(C)c(/C=C/Nc2ccc(Cl)cc2)n1	–	?	25µM	–	–	–
Cc1cc(Nc2ccc(Cl)cc2)nc(NCc2ccccc2)n1	?	–	–	–	–	–
Cc1c(Cc2ccccc2)sc(/N=C/c2ccc3ccccc3c2)c1C(N)=O	?	?	–	–	–	?
c1ccc2c(N=NN3CCCCC3)ccnc2c1	·	–	·	·	·	·
CSc1ccccc1NC(=O)CSCc1nc2sc(C)c(C)c2c(=O)[nH]1	–	–	–	–	–	·
CCCn1c(=N)n(CC(=O)c2ccc([N+](=O)[O-])cc2)c2ccccc21	?	–	?	–	–	?
CCCCOc1ccc(S(=O)(=O)n2c(C)nc3ccccc32)cc1	–	–	–	–	–	–
Cc1ccnc2cc(Cl)c(Cl)cc12	·	–	·	·	·	·
COc1ccc2ccccc2c1/C=N/NC(=S)NCCN1CCOCC1	20µM	–	?	–	–	–
O=C(NCC(c1ccco1)N1CCc2ccccc21)C(=O)Nc1ccc(F)cc1F (stereo not given)	9.2µM	–	–	–	3.16µM	·
CCc1ccccc1NC(=S)N=Nc1c(O)n(C)c2ccc(S(=O)(=O)N3CCOCC3)cc12	18.4µM	–	–	–	–	–
CN(C)C1=NC[C@H](Cc2ccccc2)N1CCCC1CCCC1	?	–	–	–	3.98µM	·
Cc1cc(C)c2cc3c(N)c(C(=O)Nc4c(C)[nH]c(=O)[nH]c4=O)sc3nc2c1	?	?	22µM	–	–	?
O=C(O)c1ccc(CSc2nnc(-c3ccco3)o2)cc1	18µM	–	–	–	–	–
Cc1ccc(/C=C2/NC(=O)N(Cc3ccccc3)C2=O)s1	?	?	22µM	·	–	–
COc1ccc(NC(=O)CSc2nc(-c3cccs3)cc(C(F)(F)F)c2C#N)cc1	·	–	?	·	·	·
O=C(Nc1ccccc1OC(=O)c1ccccc1)c1ccccc1	·	?	?	–	11.2µM	·
COCCOC(=O)N1CCN(/[N+]([O-])=N/Oc2ccc([N+](=O)[O-])cc2[N+](=O)[O-])CC1	·	–	·	·	·	·
O=C1C=CC(=C(c2ccc(O)cc2)c2ccc(O)cc2)C=C1	?	?	–	–	2µM	·
COc1cccc2sc(Nc3nnc(-c4cccs4)o3)nc12	?	–	–	–	–	–
COc1cc2c(NC3CCN(C)CC3)nc(N3CCCCC3)nc2cc1OCCOCCN(C)C	·	–	·	·	·	·
SMILES	Chronic BCR inh	Vif-APOBEC3G blk	Vif-A3F inh	TCR act	uPA generation	MBNL1 CUG block
COC(=O)[C@H](CCSC)NC(=O)Cn1cnc(C(=O)Nc2ccc(C)c(C)c2)n1	–	–	–	–	10µM	·
COc1cccc2sc(Nc3nnc(-c4ccc(F)cc4)o3)nc12	?	?	?	–	5.6µM	–
C=CC[C@]12CC=CC(=O)[C@@]1(O)O[C@H](c1ccc(OC)c(OC)c1)[C@H]2C	·	–	–	–	7.94µM	·
Cc1ccc(Nc2ncnc3nc[nH]c23)cc1	·	–	·	·	·	·
O=C(NC1CCCCCC1)c1ccc2c(c1)sc1nc(-c3ccccc3)cn12	·	–	5µM	·	·	·
O=S1(=O)CCO[C@H]2CCCC[C@@H]2N1Cc1ccccc1	·	–	·	·	·	·
Cc1ccc(Nc2nc(-c3ccccc3)cs2)nc1	?	–	–	·	10µM	–
COc1ccc(C2CC(=O)N3CN(c4ccc(C)c(Cl)c4)CSC3=C2C#N)cc1OC (stereo not given)	–	–	–	–	7.08µM	–
C=C[C@@H]1c2cc(C)ccc2N(S(=O)(=O)c2ccc(C)cc2)[C@H](c2ccc(C(C)(F)F)cc2)C1(C#N)C#N	·	–	·	·	·	·
COc1ccc(-c2oc3ccccc3c(=O)c2OC(C)=O)cc1	–	–	–	–	–	–
CC(C)c1ccc(NC(=O)CSc2nnc(-c3ccccc3)n2C)cc1	·	–	·	·	·	·
O=C1CCC[C@@H]2CC(N(Cc3cc4ccccc4s3)c3ccccc3)C[C@@H]3CCN1[C@H]23 (stereo not given in full)	·	–	·	·	·	·
COc1cc(-c2nc3ccc(C)cn3c2NCc2ccccc2)ccc1SC1CCCCC1	–	10µM	–	–	8.91µM	·
O=[N+]([O-])c1ccc(C=C2c3ccccc3-c3ccccc32)cc1	·	–	·	·	·	·
Cc1nc([N+](=O)[O-])cn1CC(=O)c1ccc2c(c1)OCCCO2	·	–	·	·	·	·
Cc1ccc2ccc3cc(C(=O)Nc4ccc(C)c(F)c4)nc3c2[nH]1	·	12.6µM	?	·	·	·
O=C(C[n+]1ccc2ccccc2c1)c1ccc(F)cc1	·	–	·	·	·	·
CCOC(=O)Nc1ccc2nc(Sc3ccc(Cl)cc3)sc2c1	?	?	–	–	1.6µM	–
CCN1C(=S)SC(=O)C1=C1C=C(C)N(Cc2ccco2)C(C)=C1	–	11.2µM	?	–	–	?
Cc1onc(-c2ccccc2Cl)c1C(=O)N1CCN(c2cccc(Cl)c2)CC1	?	–	–	–	2.24µM	–
CCC1CCCCN1CCCNC(=O)C1CCN(Cc2nc(-c3ccc(Cl)cc3)oc2C)CC1 (stereo not given)	?	–	–	–	10µM	–
CC(O)COCC1OC2OC3C(COCC(C)O)OC(OC4C(COCC(C)O)OC(OC5C(COCC(C)O)OC(OC6C(COCC(C)O)OC(OC7C(COCC(C)O)OC(OC8C(COCC(C)O)OC(OC1C(OCC(C)O)C2OCC(C)O)C(OCC(C)O)C8OCC(C)O)C(OCC(C)O)C7OCC(C)O)C(OCC(C)O)C6OCC(C)O)C(OCC(C)O)C5OCC(C)O)C(OCC(C)O)C4OCC(C)O)C(OCC(C)O)C3OCC(C)O (stereo not given)	·	–	·	·	·	·
C(=C\c1ccco1)/C1=NN(c2ccccc2)C(c2ccco2)C1 (stereo not given)	–	?	25µM	–	–	–
CC(=O)Oc1c(-c2ccc(Br)o2)oc2ccccc2c1=O	–	–	12.6µM	–	–	?
Cn1cccc1/C=C1\SC(=O)N(c2ccc(O)cc2)C1=O	?	?	25µM	–	–	?
SMILES	Chronic BCR inh	Vif-APOBEC3G blk	Vif-A3F inh	TCR act	uPA generation	MBNL1 CUG block
COc1ccc2[nH]c(C)cc(=O)c2c1	–	–	–	–	–	–
O=C(NCCc1ccc(F)cc1)c1cccc2c1C(=O)c1ccc(N3CCC(Cc4ccccc4)CC3)cc1S2(=O)=O	–	?	?	–	–	·
COc1ccc(S(=O)(=O)Nc2nc3ccccc3nc2Nc2ccc3c(c2)OCO3)cc1	?	·	·	–	·	–
O=C(N/N=C/c1ccc(-c2cccc([N+](=O)[O-])c2)o1)[C@H]1C[C@@H]1c1ccccc1	–	–	–	–	–	–
CN(C)c1ccc(/C=C2\C=Cc3ccccc32)c(Cl)c1	·	–	·	·	·	·
CC(C)(C)NC(=S)N/N=C\c1ccc(-c2ccc([N+](=O)[O-])cc2)o1	–	10µM	25µM	–	–	?
O=C(O)c1ccc(-c2ccc(/C=N/Nc3ccc([N+](=O)[O-])cc3)o2)cc1	–	10µM	?	–	–	?
COC(=O)[C@@]1(Cc2ccc(OC)cc2)[C@@H]2C(=CC(=O)[C@H]2CC(=O)C(=O)N2CCCC2)CN1C(=O)c1ccccc1	?	?	–	–	8.9µM	–
